# DAX1 inh-1 = NR0B1 (DAX1) inhibition; 340,000 tested, 0.99% active; P51843; HEK293 Gal4-DAX1 luciferase reporter, luminescence; inhibition, % at 6.75 µM; AID 504766;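 active means inhibition above the mean over all tested compounds plus 3 SD, cut at about 4.2% in these data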;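 further: 0% = DAX1-transfected cells with DMSO and 100% = empty-vector control cells with DMSO; inhibition shows as a rise in luminescence from relieved DAX1 repression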
# Target sequence (P51843 207-470 limits assumed): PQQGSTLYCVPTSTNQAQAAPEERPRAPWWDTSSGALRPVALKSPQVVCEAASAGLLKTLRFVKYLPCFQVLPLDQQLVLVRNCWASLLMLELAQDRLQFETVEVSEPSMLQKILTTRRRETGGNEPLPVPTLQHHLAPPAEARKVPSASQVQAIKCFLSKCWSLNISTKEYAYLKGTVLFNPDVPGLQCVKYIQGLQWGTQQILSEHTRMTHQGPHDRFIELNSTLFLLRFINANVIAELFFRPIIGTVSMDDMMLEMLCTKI
# ssDAF-12 act = activates DAF-12 receptor from parasite S. stercoralis; HEK293 ssDAF-12/GRIP1 lit1-tk-luc reporter, luminescence; % of 3 µM dafachronic acid response; 370,000 tested, 1% active; activation, % at 6.8 µM;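 active means activation above the mean over all tested compounds plus 3 SD, cut at about 0.9% in these data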;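 further: 0% = DMSO-only wells and 100% = 3 µM delta7-dafachronic acid wells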
# hgDAF-12 ag = activates the H. glycines DAF-12 receptor ligand-binding domain; AID 687014; activation, % at 6.8 µM; 370,000 tested, 1.8% active; HEK293 GAL4-hgDAF12 UAS-luciferase reporter, agonist luminescence; normalized to butyrate control;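 active means activation above a cutoff set at the mean of all screened compounds plus 3 SD, cut at about 10% in these data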;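 further: 0% = DMSO wells and 100% = sodium butyrate wells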
# DAX1 inh-2 = blocks DAX1 repression of SF-1 activated StAR promoter. HEK293T StAR-luciferase reporter, SF-1/DAX-1 repression relief. inhibition, % at 6.8 µM. 370,000 tested, 1.1% active;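 active means inhibition above the mean over all tested compounds plus 3 SD, cut at about 3.6% in these data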;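 further: 0% = DAX-1 cells with DMSO and 100% = cells lacking DAX-1 with DMSO; higher inhibition means more luminescence from relief of DAX-1 repression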
# hcDAF12 agonist = activators of H. contortus DAF-12 nuclear receptor. HEK293 hcDAF-12 lit1-tk-luc reporter, luminescence; 0% DMSO, 100% Δ7-dafachronic acid. activation, % at 6.8 µM. 370,000 tested, 1.4% active. AID 652067;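 active means activation above the mean of all tested compounds plus 3 SD, cut at about 5.5% in these data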;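 further: 100% = response to 3 µM Δ7-dafachronic acid high control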
# Numbers without * were called inactive; nt = no result shown. Sampled rows, rich in hits. Any-hit rate of the full collection: about 4.1%.
SMILES,DAX1 inh-1,ssDAF-12 act,hgDAF-12 ag,DAX1 inh-2,hcDAF12 agonist
CC1(C)CC2CC(C)(CN2C(=O)COC(=O)c2n[nH]c(=O)c3ccccc23)C1 (centres undefined),4.4*,-1,1,0,-1
CN(C)CCSc1nnc2[nH]c3ccccc3c2n1,0,1.1*,3,1,3
Cc1ccc2nc(SCC(=O)N3CCN(C(=O)c4ccco4)CC3)[nH]c2c1,0,0,1,-1,2
O=C1CCC[C@H]2C[C@H](NCc3ccco3)CC[C@]23CCCN13,nt,-2,-2,nt,-1
COc1ccc(C2CC(c3ccc4ccccc4c3OC(C)=O)=NN2C(C)=O)cc1 (centres undefined),5.4*,-1,6,1,2
O=C(NC1CCC1)C1CCC(=O)N(Cc2cccc(F)c2)C1 (centres undefined),1,-1,-1,-1,-1
Cc1ccc(Cn2c(=O)n(Cc3ccc(C(=O)NCC4COC4)cc3)c(=O)c3ccccc32)cc1,nt,-1,-2,-2,-3
COc1cc(C(C)=O)ccc1OCC(O)CN(CCO)Cc1ccccc1 (centres undefined),7.2*,-1,-1,1,0
COc1cccc(/C=N/Nc2ccc(Cl)nn2)c1OC,5.6*,-1,2,-1,-1
COc1ccc(-c2cnn3c4c(c(C)nc23)CCN4C2CCCC2)cc1OC,5.9*,-1,0,0,-1
O=[N+]([O-])c1cc(C=NN2CCN(Cc3ccccc3Cl)CC2)ccc1Cl,nt,0,2,-2,1
O=C(C(=O)N1CCC(CNS(=O)(=O)c2ccc(C(F)(F)F)cc2)CC1)c1cccs1,nt,-1,-1,-1,0
O=C(COc1ccc2ccccc2c1Br)NC(=S)Nc1cccc(CO)c1,-2,0,11*,2,1
c1ccc2c(c1)Cc1cc3ccccc3nc1-2,3,1.2*,15*,2,17*
O=C(Nc1nc(-c2ccccc2)cs1)Nc1ccc(F)cc1F,4.7*,-2,5,-2,-2
Cc1cccc(NC(=O)c2onc3c2CCCC3)n1,-4,0,13*,4.1*,5
C[C@@H]1CN(c2ccc(N3CCNC[C@H]3C)cc2C#N)CCN1Cc1ccccc1,nt,-1,-7,-2,-4
COc1cc(CN2C(=O)C(C)ON=C2c2ccccc2F)cc(OC)c1 (centres undefined),nt,-1,0,-1,-4
Cc1ccc(-c2nc3c(Cl)cc(Cl)cc3c(=O)n2O)cc1,1,0,0,0,6.0*
O=C(O)c1ccccc1C(=O)c1ccc(Sc2ccc(Cl)cc2)c([N+](=O)[O-])c1,8.1*,-1,0,0,1
CCOc1ccc(-c2ccc(SCC(=O)Nc3nnc(CC)s3)nn2)cc1,3,0,13*,3.7*,2
O=C(Nc1ccc(NC(=O)c2ccccc2O)cc1)Nc1ccc(F)cc1F,0,1.6*,0,0,-1
Nc1ccc(Cl)c(-c2nc3ncccc3o2)c1,0,-1,3,0,-2
O=C(Nc1ccc(Cl)cc1)C1CCCN1S(=O)(=O)c1cccnc1 (centres undefined),nt,0,-1,-1,-1
O=C(CSc1nnc(COc2ccc(Cl)cc2)n1Cc1ccco1)Nc1ccc(OCc2ccccc2)cc1,nt,-2,1,0,-1
SMILES,DAX1 inh-1,ssDAF-12 act,hgDAF-12 ag,DAX1 inh-2,hcDAF12 agonist
Nn1c(-c2ccccc2)nc2cc(Cl)ccc2c1=O,1,1.9*,5,1,5.7*
Cc1ccc(O)c(NC(=O)c2cc(-c3cccs3)on2)c1,1,0,11*,1,2
COCC(=O)/C=C1\Sc2ccccc2N1C,-1,-1,-16,0,-3
CC(C)CNC(=O)OCc1cn(Cc2cccc(C(F)(F)F)c2)nn1,nt,0,-4,1,0
CN(C)S(=O)(=O)c1cccc(C(=O)NCCc2ccccc2)c1,2,0,9,3.8*,6.0*
CC1=N/C(=C\c2ccc(OC(C)C)cc2)C(=O)N1c1ccc(C(=O)O)cc1,-1,1.9*,2,0,-3
Oc1ccc2ccccc2c1N=Nc1ccccc1F,1,-1,0,0,6.4*
CCCn1c(NC(=O)c2ccc(C)cc2)nc2ccccc21,0,-1,4,0,-1
Cc1cccc(-c2cc3nc(-c4ccccc4)cc(=O)n3[nH]2)c1,6.4*,0,7,1,1
S=c1[nH]nc(-c2cc(-c3ccccc3)n[nH]2)n1N=Cc1cccc(OCc2ccccc2)c1,nt,-1,-1,1,-1
Nc1nc(-c2cc3ccccc3o2)cs1,5.2*,0,9,3,3
CC(=O)NCCC(=O)N1CCc2c([nH]c3ccccc23)C1c1cccc(Cl)c1 (centres undefined),-1,-1,-1,0,4
CCOc1ccc(/C=N/OCC(=O)Nc2cc(C)on2)cc1,0,1.6*,-4,0,-2
Cc1ccc(-n2nnc(-c3cccnc3)n2)cc1,1,0,9,2,2
CCNC(=O)C(=O)Nc1ccc([N+](=O)[O-])cc1,4.7*,0,-1,0,-2
Cc1cc(/C=C2/C(=O)NN(c3ccccc3)C2=O)c(C)n1-c1ccc(O)cc1,-2,-2,-8,-1,-4
c1ccc(-c2nnc(-c3ccco3)o2)cc1,3,0,11*,2,5.8*
O=C(c1ccccc1Cl)N1CCSCCS1(=O)=O,nt,-2,-5,0,0
CCOC(=O)[C@H]1[C@H]2COc3ccc(OC)cc3[C@@H]2N2C(=O)CN(CCc3c[nH]c4ccccc34)C(=O)[C@@]12C,1,1.0*,-1,0,5
COc1ccc(NC(=O)C2C(c3ccc4c(c3)OCO4)=Nc3ccccc3N2C(C)=O)cc1 (centres undefined),nt,1,9,2,6.2*
Cn1cnnc1Sc1ccc(C(=O)NCCC(c2ccccc2)c2ccccc2)cc1[N+](=O)[O-],4.3*,-2,-1,-1,-2
Clc1ccccc1CNCC1CCCO1 (centres undefined),5.9*,0,2,-1,1
COc1ccc(-c2cc(C(=O)NCc3cccnc3)no2)cc1,0,-1,7,0,-1
CCN(CC)CCNC(=O)c1cc2c(=O)n(C)c3ccccc3c2n1C,3,0,4,4.2*,-2
CN(C(=O)c1cc(C(=O)N(C)c2ccccc2)cc([N+](=O)[O-])c1)c1ccccc1,4.3*,-2,0,-1,-3
SMILES,DAX1 inh-1,ssDAF-12 act,hgDAF-12 ag,DAX1 inh-2,hcDAF12 agonist
O=C(COc1ccccc1)NC1=NCCS1,2,-1,1,0,2
CCc1ccccc1OCC(=O)OCC(=O)Nc1cc(C)on1,0,-1,3,3.8*,-1
Cc1ccccc1NC(=O)C[C@H]1CC[C@H]2[C@@H](COc3ccc(NC(=O)Nc4ccccc4)cc3C(=O)N2C)O1,nt,0,-2,1,2
Cc1ccc(Nc2n[nH]c(C)c2[N+](=O)[O-])cc1,1,0,10,3,2
CC/C(=N/Nc1cccc(Cl)c1)c1cnnc(SC)n1,4.6*,-1,-4,0,2
COc1cccc(-c2nnc3sc(-c4ccco4)nn23)c1,4.2*,-1,2,1,-1
